Results on 38 compounds are retold here after PubChem BioAssay (EPA / NIEHS).

SMILES strings stand for the structures. The source made the active and inactive calls. The calls were made as follows: active = hit-call score of the fitted dose curve at least 0.9, where 1 is the maximum; inactive = score below 0.9.

The AC50 is the concentration at which the activity in the assay is half-maximal.

Read-out in the test: Decorin, DCN (gene 1634)
Kind of test: BSK_MyoF_Decorin: BioMAP Diversity Plus: MyoF Assay for Decorin Biomarker Activity (AID 2284265). Conditions: primary human lung fibroblasts. The protocol: BSK_MyoF is a cell-based, multiplexed-readout assay that uses lung fibroblasts, […], with measurements taken at 24 hours after chemical dosing in a microplate: 96-well plate.BSK_MyoF_Decorin is an assay component measured in the BSK_MyoF assay. It measures Decorin antibody related to regulation of gene expression using ELISA technology.Data from the assay component BSK_MyoF_Decorin was analyzed at the endpoint, BSK_MyoF_Decorin, in the positive analysis fitting direction relative to DMSO as the negative control and baseline of activity. Using a type of binding reporter, gain or loss-of-signal activity can be used to understand protein changes. To generalize the intended target to other relatable targets, this assay endpoint is annotated to the 'cell adhesion molecules' intended target family, where the subfamily is 'decorin'.
The levels of cell surface (or secreted, indicated by the prefix "s") biomarker endpoints were measured by ELISA. Overt cytotoxicity to cells in confluent adherent cultures (all systems other than the BT system) was assessed by measuring total protein levels using sulforhodamine B (SRB) staining in parallel cultures at the time of biomarker measurements, indicated as SRB endpoints. For proliferation assays for adherent cell types, individual cell types are cultured at sub-confluence and relative cell numbers quantified by SRB staining at time points optimized for each system (48 h: 3C and CASM3C systems; 72 h: BT and HDF3CGF systems; 96 h: SAg system). SRB was performed by staining cells with 0.1% SRB after fixation with 10% TCA and reading wells at 560 nm.Viability and proliferation of PBMC (T cells) was quantified by Alamar Blue reduction for the SAg and BT systems. For PBMC viability (referred to as PBMC Cytotoxicity within the assay endpoint names), cells were plated (75,000/well in a 96-well plate) and then chemical samples added for 1 h before addition of activators, SEB and TSST-1 (20 ng/mL final concentration each). Cells were incubated for 90 h. Then, Alamar Blue (20 uL/well) (Invitrogen, Cat DAL1100) was added for 6 h, and the plates were read with a fluorescence microplate reader at 546/580 nm (excitation/emission). For PBMC proliferation, cells were plated and activated as above but incubated for only 16 h prior to addition of Alamar Blue. Plates were read after 6 h.
As for `C#C[C@]1(O)CC[C@H]2[C@@H]3CCC4=Cc5oncc5C[C@]4(C)[C@H]3CC[C@@]21C`, the result was inactive.
Regarding `Cc1ccc2n[nH]nc2c1`, the outcome was inactive.
On the same count and under the same terms, in the case of `N#Cc1ccc(CC(=NNC(=O)Nc2ccc(OC(F)(F)F)cc2)c2cccc(C(F)(F)F)c2)cc1` it was “inactive”.
The same measure, in the same setting: in the case of `O=[N+]([O-])c1cc(C(F)(F)F)ccc1Cl` it was “inactive”.
Still for that read-out and setting: the result for `CCCCCCCCCCCCCCCCCC(=O)OCC(CC)CCCC` (stereo not drawn) reads “inactive”; that for `CCCCC(CC)COCCC#N` (stereo not drawn), “inactive”.
Turning to `CCCCC(CC)COC(=O)/C=C\C(=O)OCC(CC)CCCC` (stereo not drawn), the outcome was inactive.
As to `O=C(O)c1cn(C2CC2)c2cc(N3CCNCC3)c(F)cc2c1=O`, the result was inactive.
Same read-out and setting: in the case of `c1ccc2c(c1)c1cccc3ccc4cccc2c4c31` it was “inactive”.
The same measure, in the same setting: in the case of `O=C(O)C[C@H](O)C[C@H](O)/C=C/c1c(C2CC2)nc2ccccc2c1-c1ccc(F)cc1` it was “inactive”; in that of `c1ccc2sc(SN(C3CCCCC3)C3CCCCC3)nc2c1`, “inactive”; in that of `C=C[Si](OCC)(OCC)OCC`, “inactive”.
Same read-out and setting: the result for `CC(C)c1ccc(C(C)C)cc1` reads “inactive”.
In the case of `CCCCC/C=C/C=C/C=O`, the AC50 is 20 µM (active).
For `CC(=O)/C=C/C1=C(C)CCCC1(C)C`, the result was inactive.
Still for that read-out and setting: the result for `CN(CCOc1ccc(CC2SC(=O)NC2=O)cc1)c1ccccn1` (stereo not drawn) reads “inactive”; that for `BrC1CCC(Br)C(Br)CCC(Br)C(Br)CCC1Br` (stereo not drawn), “inactive”.
On the same count and under the same terms, the result for `CC1COc2ccccc2N1C(=O)C(Cl)Cl` (stereo not drawn) reads “inactive”.
Take `CC1CCC(C(C)CS)CC1S` (stereo not drawn): the AC50 is 10.1 µM (active).
For `O=C=NC1CCC(CC2CCC(N=C=O)CC2)CC1` (stereo not drawn), the result was inactive.
Same read-out and setting: the result for `O=C(O)c1cn(-c2ccc(F)cc2)c2cc(N3CCNCC3)c(F)cc2c1=O` reads “inactive”; that for `CCn1c2ccccc2c2cc(N)ccc21`, “inactive”; that for `CNC[C@H](O)c1cccc(O)c1`, “inactive”.
Still for that read-out and setting: in the case of `CCc1c(C)cc(N)c(CC)c1N` it was “inactive”.
As for `C=C(C)C(=O)O[C@H]1C[C@@H]2CC[C@@]1(C)C2(C)C`, the half-maximal activity concentration (AC50) is 31.7 µM (active).
For the compound `CC(C)Oc1ccccc1O`, the result was inactive.
Same read-out and setting: in the case of `CC(=O)Nc1ccccc1O` it was “inactive”.
As to `Cc1ccc(Nc2ccc(O)c3c2C(=O)c2ccccc2C3=O)cc1`, the result was inactive.
On the same count and under the same terms, the result for `Nc1cc([N+](=O)[O-])ccc1Cl` reads “inactive”; that for `CC(C)(COC(=O)c1ccccc1)COC(=O)c1ccccc1`, “inactive”.
As for `CCCCCCCCCC=O`, the result was inactive.
Same read-out and setting: the result for `CCCCCCCCC=O` reads “inactive”; that for `O=C1CCCCCCCCCCCCCCO1`, “inactive”.
Turning to `CC(=O)O[C@]1(C(C)=O)CC[C@H]2[C@@H]3C[C@H](C)C4=CC(=O)CC[C@]4(C)[C@H]3CC[C@@]21C`, the result was inactive.
In the case of `Cc1ccc(O)c(C(C)(C)C)c1`, the outcome was inactive.
Same read-out and setting: in the case of `COC(=O)c1ccc(C)cc1` it was “inactive”.
Still for that read-out and setting: in the case of `O=P(c1ccccc1)(c1ccccc1)c1ccccc1` it was “inactive”.
On to `O=C1OC2(c3cc(Br)c(O)c(Br)c3Oc3c2cc(Br)c(O)c3Br)c2c(Cl)c(Cl)c(Cl)c(Cl)c21`, for which the AC50 was 13.2 µM (active).
